Assay results from PubChem BioAssay (NCATS).
Results filed as inconclusive are left out. A call without a number means that no potency is given here. Activity calls are given as the source filed them. Calls follow the shape of the dose curve; as a rule, active = well fitted inhibition curve with a large enough effect; inconclusive = small, poorly fitted or top-dose-only effect; inactive = flat fitted curve, though single readings scatter.

Test system: CP305
Assay: qHTS profiling for inhibitors of Plasmodium falciparum proliferation (AID 504749); also: nearly all actives have a fitted effect of over 60% in size
Settings: P. falciparum in erythrocytes, SYBR Green DNA, 72 h; series mostly up to 28.7 µM
Procedure, shortened: (§1)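 Readout was DNA-dye fluorescence from lysed cultures, ex 485/em 535 nm. Parasitized red cells had grown 72 h with compound; data scaled between 0.29 uM artemisinin and DMSO wells and corrected using vehicle-only plates.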
Potency is read from the fitted curve at half-maximal effect.

`CC1(C)OC[C@@H]2O[C@@]3(C(=O)O)OC(C)(C)O[C@@H]3[C@@H]2O1` was tested. Which Potency did it give?
The Potency was “inactive”.

`Cc1ccccc1N1C(=O)c2cc(N)ccc2N/C1=C\F` was tested. Which Potency did it give?
Its Potency is “inactive”.

With `CCC(C(=O)O)C1OC(C(C)C(O)C(C)C(=O)C(CC)C2OC3(C=CC(O)C4(CCC(C)(C5CCC(O)(CC)C(C)O5)O4)O3)C(C)CC2C)C(C)CC1C` (configuration not stated) as the compound, how does the Potency read?
Its Potency is 53.6 nM (active).

Which Potency does the source give for `O=C1C(I)=CC(=C(c2cc(I)c(O)c(I)c2)c2ccccc2C(=O)O)C=C1I` here?
Its Potency is “inactive”.

How did the Potency turn out when `NC(=O)NC(CCC(=O)O)C(=O)O` (configuration not stated) was run?
The Potency was “inactive”.

How did the Potency turn out when `COC1CC2CCC(C)[C@](O)(O2)C(=O)C(=O)N2CCCCC2C(=O)OC(C(C)CC2CCC(O)C(OC)C2)CC(=O)C(C)/C=C(/C)C(O)C(OC)C(=O)C(C)CC(C)C=CC=C/C=C\1C` (some centres not stated) was run?
Its Potency is 5360 nM (active).

With `CC(=O)OCC(=O)[C@@]1(O)CCC2C3C[C@H](C)C4=CC(=O)C=CC4(C)C3C(O)CC21C` (some centres not stated) as the compound, how does the Potency read?
The Potency was “inactive”.

`CN[C@H](C)CCC=C(C)C` was tested. Which Potency did it give?
Its Potency is 1690 nM (active).

Which Potency does the source give for `CC1(C)C2CC[C@]1(C)[C@@H](O)C2` here?
Its Potency is “inactive”.

With `OCC1O[C@H](Oc2ccc(O)cc2)C(O)C(O)C1O` (some centres not stated) as the compound, how does the Potency read?
The Potency was “inactive”.

With `CC1OC(OC2CCC3(C)C(CCC4C3CC(O)C3(C)C(C5=CC(=O)OC5)CCC43O)C2)CC(O)C1OC1CC(O)C(OC2CC(O)C(OC3OC(CO)C(O)C(O)C3O)C(C)O2)C(C)O1` (configuration not stated) as the compound, how does the Potency read?
The Potency was “inactive”.

For `CC1OC(OCC2OC(Oc3c(-c4ccc(OCCO)c(OCCO)c4)oc4cc(OCCO)cc(O)c4c3=O)C(O)C(O)C2O)[C@@H](O)C(O)C1O` (some centres not stated), which Potency is on record?
The Potency was “inactive”.

Test system: CP315
Assay: as above
Settings: P. falciparum in erythrocytes, SYBR Green DNA, 72 h; series mostly up to 28.7 µM
Procedure, shortened: as §1

`CCCCCCCCCCCCCCCC(=O)OC[C@H](O)[C@H]1OC[C@@H](O)[C@@H]1O` was tested. Which Potency did it give?
Its Potency is “inactive”.

For `CCCCC(=O)OCC(=O)[C@]1(O)Cc2c(O)c3c(c(O)c2[C@H](OC2CC(NC(=O)C(F)(F)F)C(O)C(C)O2)C1)C(=O)c1c(OC)cccc1C3=O` (some centres not stated), which Potency is on record?
The Potency was 1690 nM (active).

With `C[C@H]1OC(OC2C(O)[C@@H](O)C(OC3C(O)[C@@H](O)C(O)O[C@@H]3CO)O[C@@H]2CO)[C@H](O)C(O)C1N[C@H]1C=C(CO)[C@@H](O)[C@H](O)C1O` (some centres not stated) as the compound, how does the Potency read?
Its Potency is “inactive”.

For `CCN(CC)CC(=O)Nc1c(C)cc(C)cc1C`, which Potency is on record?
The Potency was “inactive”.

For `CC(=O)N[C@H]1[C@H](O[C@@H]2c3ccc(c(Cl)c3)Oc3cc4cc(c3O[C@@H]3O[C@H](CO)[C@@H](O)[C@H](O)C3C)Oc3ccc(cc3Cl)C[C@H]3NC(=O)[C@@H](N)c5ccc(O)c(c5)Oc5cc(O)cc(c5)[C@H](NC3=O)C(=O)N[C@H]4C(=O)N[C@H]3C(=O)N[C@@H]2C(=O)N[C@@H](C(=O)O)c2cc(O)cc(O[C@H]4O[C@H](CO)[C@@H](O)C(O)[C@@H]4O)c2-c2cc3ccc2O)O[C@H](CO)[C@@H](O)[C@@H]1O` (some centres not stated), which Potency is on record?
Its Potency is “inactive”.

With `NC(=O)c1ncn(C2OC(CO)C(O)C2O)c1N` (configuration not stated) as the compound, how does the Potency read?
The Potency was “inactive”.

With `C[C@H]1[C@@H](OC(=O)CCC(=O)O)OC2OC3(C)CC[C@H]4[C@H](C)CC[C@@H]1[C@@]24OO3` (some centres not stated) as the compound, how does the Potency read?
The Potency was 12 nM (active).

With `CC1(Cn2ccnn2)[C@H](C(=O)O)N2C(=O)C[C@H]2S1(=O)=O` (some centres not stated) as the compound, how does the Potency read?
The Potency was “inactive”.

With `CN(C)CC/C=C1\c2ccccc2COc2ccc(CC(=O)O)cc21` as the compound, how does the Potency read?
The Potency was “inactive”.

Which Potency does the source give for `CCCC(=O)O[C@]1(C(=O)COC(C)=O)CC[C@H]2C3C[C@H](F)C4=CC(=O)C=CC4(C)[C@@]3(F)[C@@H](O)CC21C` (some centres not stated) here?
The Potency was “inactive”.

With `OCCN1CC(O)C(O)C(O)C1CO` (configuration not stated) as the compound, how does the Potency read?
The Potency was “inactive”.

`COc1cc2c(cc1O)CCN[C@@]21CS[C@H]2c3c(OC(C)=O)c(C)c4c(c3C(COC1=O)N1C2C2c3c(cc(C)c(OC)c3O)CC([C@@H]1O)N2C)OCO4` (some centres not stated) was tested. Which Potency did it give?
Its Potency is 1.5 nM (active).

With `CC(CCC(=O)O)C1CCC2C3C(=O)C[C@@H]4CC(=O)CC[C@@]4(C)C3CC(=O)[C@]12C` (some centres not stated) as the compound, how does the Potency read?
Its Potency is “inactive”.

For `C[n+]1c2cc(N)ccc2cc2ccc(N)cc21`, which Potency is on record?
The Potency was 2130 nM (active).

Which Potency does the source give for `O=C(OC[C@@H]1O[C@@](O)(COC(=O)c2cccnc2)[C@H](OC(=O)c2cccnc2)[C@H]1OC(=O)c1cccnc1)c1cccnc1` here?
Its Potency is “inactive”.

With `O=[N+]([O-])O[C@H]1CO[C@H]2[C@@H]1OC[C@H]2O` as the compound, how does the Potency read?
Its Potency is “inactive”.

`COc1cccc(OC)c1C(=O)NC1C(=O)N2C1SC(C)(C)C2C(=O)O` (configuration not stated) was tested. Which Potency did it give?
Its Potency is “inactive”.

Which Potency does the source give for `NC[C@@H]1O[C@H](OC2[C@@H](CO)O[C@@H](OC3[C@H](O)[C@H](N)C[C@H](N)[C@H]3OC3O[C@H](CO)[C@@H](O)[C@H](O)[C@@H]3N)[C@H]2O)C(N)[C@H](O)[C@@H]1O` (some centres not stated) here?
Its Potency is “inactive”.

`Cc1ccc(S(=O)(=O)NC(=O)NC(C)Cc2ccccc2)cc1` (configuration not stated) was tested. Which Potency did it give?
The Potency was “inactive”.

For `OCCOC[C@H]1O[C@H](OCCO)[C@H](OCCO)[C@@H](OCCO)[C@@H]1OCCO` (tested in a mixture with another compound), which Potency is on record?
The Potency was “inactive”.

With `C[S+](C)CC[C@H](N)C(=O)O` as the compound, how does the Potency read?
Its Potency is “inactive”.

For `CC[C@@H]1/C=C(\C)C[C@H](C)C[C@H](OC)[C@H]2O[C@@](O)(C(=O)C(=O)N3CCCC[C@H]3C(=O)O[C@H](/C(C)=C/[C@@H]3CC[C@H](Cl)[C@H](OC)C3)[C@H](C)[C@@H](O)CC1=O)[C@H](C)C[C@@H]2OC`, which Potency is on record?
The Potency was “inactive”.

For `NC(=O)C1CC2(NC(=O)NC2=O)c2cc(F)ccc2O1` (configuration not stated), which Potency is on record?
The Potency was “inactive”.

With `CN1[C@@H]2CC[C@@H]1CC(OC(=O)[C@H](CO)c1ccccc1)C2` (some centres not stated) as the compound, how does the Potency read?
Its Potency is “inactive”.

For `CC[C@@]1(O)C[C@H](O[C@H]2C[C@@H](N(C)C)[C@@H](O[C@H]3C[C@@H](O)[C@@H](O[C@H]4CCC(=O)[C@@H](C)O4)[C@@H](C)O3)[C@@H](C)O2)c2c(cc3c(c2O)C(=O)c2c(O)cccc2C3=O)[C@H]1C(=O)OC`, which Potency is on record?
Its Potency is 1350 nM (active).

`CCCCCCCCCCCC(=O)OCC(O)C1OCC(O)C1O` (configuration not stated) was tested. Which Potency did it give?
Its Potency is “inactive”.

For `C/C1=C2/[N-]C(C(CC(N)=O)[C@@]2(C)CCC(=O)NCC(C)OP(=O)([O-])O[C@H]2[C@@H](O)[C@@H](n3cnc4cc(C)c(C)cc43)O[C@@H]2CO)[C@]2(C)N=C(/C(C)=C3N=C(/C=C4N=C1C(CCC(N)=O)C\4(C)C)[C@@H](CCC(N)=O)[C@]\3(C)CC(N)=O)[C@@H](CCC(N)=O)[C@]2(C)CC(N)=O.CC(=O)O.[Co]` (some centres not stated), which Potency is on record?
The Potency was “inactive”.

For `CC1(C)OC[C@@H]2O[C@@]3(C(=O)O)OC(C)(C)O[C@@H]3[C@@H]2O1`, which Potency is on record?
Its Potency is “inactive”.

How did the Potency turn out when `Cc1ccccc1N1C(=O)c2cc(N)ccc2N/C1=C\F` was run?
The Potency was “inactive”.

With `CCC(C(=O)O)C1OC(C(C)C(O)C(C)C(=O)C(CC)C2OC3(C=CC(O)C4(CCC(C)(C5CCC(O)(CC)C(C)O5)O4)O3)C(C)CC2C)C(C)CC1C` (configuration not stated) as the compound, how does the Potency read?
The Potency was 33.8 nM (active).

Which Potency does the source give for `O=C1C(I)=CC(=C(c2cc(I)c(O)c(I)c2)c2ccccc2C(=O)O)C=C1I` here?
The Potency was “inactive”.

For `NC(=O)NC(CCC(=O)O)C(=O)O` (configuration not stated), which Potency is on record?
The Potency was “inactive”.

Which Potency does the source give for `COC1CC2CCC(C)[C@](O)(O2)C(=O)C(=O)N2CCCCC2C(=O)OC(C(C)CC2CCC(O)C(OC)C2)CC(=O)C(C)/C=C(/C)C(O)C(OC)C(=O)C(C)CC(C)C=CC=C/C=C\1C` (some centres not stated) here?
Its Potency is 4260 nM (active).

Which Potency does the source give for `CC(=O)OCC(=O)[C@@]1(O)CCC2C3C[C@H](C)C4=CC(=O)C=CC4(C)C3C(O)CC21C` (some centres not stated) here?
The Potency was “inactive”.

`CN[C@H](C)CCC=C(C)C` was tested. Which Potency did it give?
Its Potency is 849 nM (active).

Which Potency does the source give for `CC1(C)C2CC[C@]1(C)[C@@H](O)C2` here?
Its Potency is “inactive”.

Which Potency does the source give for `OCC1O[C@H](Oc2ccc(O)cc2)C(O)C(O)C1O` (some centres not stated) here?
Its Potency is “inactive”.

How did the Potency turn out when `Nc1nc(F)nc2c1ncn2[C@@H]1O[C@H](CO)[C@@H](O)[C@H]1O` was run?
The Potency was “inactive”.

`CC1OC(OC2CCC3(C)C(CCC4C3CC(O)C3(C)C(C5=CC(=O)OC5)CCC43O)C2)CC(O)C1OC1CC(O)C(OC2CC(O)C(OC3OC(CO)C(O)C(O)C3O)C(C)O2)C(C)O1` (configuration not stated) was tested. Which Potency did it give?
Its Potency is “inactive”.

`CC1OC(OCC2OC(Oc3c(-c4ccc(OCCO)c(OCCO)c4)oc4cc(OCCO)cc(O)c4c3=O)C(O)C(O)C2O)[C@@H](O)C(O)C1O` (some centres not stated) was tested. Which Potency did it give?
The Potency was “inactive”.
